Screens (PubChem)
eIF4H FP inh – inhibitors of RNA binding by human eIF4H; Q15056; eIF4H fluorescence polarization binding assay; inhibition, % at 35 µM; 0.94% of 290,000 active;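 also: calls also rest on retests at 20 µM and on dose response follow-up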
NRP1-CendR mod – NRP-1/CendR interaction modulation | O14786 | FAM-RPARPAR peptide binding to NRP-1, fluorescence polarization | inhibition, % at 25 µM | 0.85% of 360,000 active | AID 602438;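 active = inhibition or corrected inhibition above about 18%, plus a signal ratio from 0.5 to 1.5, limit read from the data, passing the limit was not always enough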
PABP FP inh – PABP-poly(A) binding inhibition. P11940. PABP-poly(A) RNA binding, fluorescence polarization. inhibition, % at 35 µM. 1% of 290,000 active. AID 2014;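 also: calls also rest on retests at 20 µM and on dose response follow-up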
MLLE-PAM2 inh – blocks PAM2 peptide binding to the PABP1 MLLE domain. P11940. GST-MLLE / FITC-PAM2 fluorescence polarization. inhibition, % at 20 µM. 0.36% of 360,000 active. AID 588489; in the data active = inhibition above about 35%, passing the limit was not always enough;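 also: plate controls were DMSO wells with GST-MLLE for no effect and wells lacking GST-MLLE protein for full effect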
* marks the source's active call; other numbers are inactive results; ? = inconclusive; . = no result given; + = active, no number. Sampled rows, rich in hits. Any-hit rate of the full collection: about 2.1%. Unless noted, no rule for the calls is given here.

SMILES	eIF4H FP inh	NRP1-CendR mod	PABP FP inh	MLLE-PAM2 inh
Cc1cccc(N(C)c2ncnc3onc(-c4ccc(F)cc4)c23)c1C	-4	22*	3	10
FC(F)(F)c1cccc(Oc2ccc3c(C(F)(F)F)cc(C(F)(F)F)nc3n2)c1	4	-2	1	7
O=[N+]([O-])c1cc(/C=N\Nc2nccs2)ccc1O	93*	.	92*	.
O=C(/C=C/c1ccco1)Nc1cc(Cl)ccc1C(=O)O	89*	-15	+	0
Cc1ccc(C)c(S(=O)(=O)Nc2ccc(O)c(Sc3ncn[nH]3)c2)c1	79*	-5	55*	18
CC(=O)c1cccc(S(=O)(=O)N2CCN(CCOc3ccccc3)CC2)c1	.	10	.	44*
O=c1nc2n(c3sc4c(c13)CCCC4)C(CBr)CS2 (stereo unspecified)	-11	-11	2	40*
Cc1cc(S(=O)(=O)Nc2ccc(C(=O)NC3CC3)cc2)ccc1F	.	12	.	-5
Cc1noc(C)c1C(=O)OC(C)C(=O)N(C)c1ccccc1 (stereo unspecified)	.	-1	.	-7
COc1ccc(NC(=O)/C=C/c2ccco2)cn1	35	-4	-6	3
COc1ccc(-c2cc(CNc3nc(NCc4ccccc4OC)nc4ccsc34)on2)cc1	.	7	.	9
O=C1/C(=C/c2ccc(Br)cc2)Oc2cc(O)ccc21	61	-123	36*	-46
COc1ccc(NC(=S)Nc2ccc(F)cc2)cc1	-7	4	3	7
Cc1onc(-c2ccccc2)c1C(=O)N1CCN(C/C=C/c2ccccc2)CC1	28*	12	71*	11
CCNc1nc(NC(C)C)nc(NS(=O)(=O)c2ccc(C)cc2)n1	-5	6	-2	-11
CN(C1CCCCC1)S(=O)(=O)c1ccc(=S)[nH]c1	.	-4	.	58*
Cc1ccccc1-n1c(=O)cc(N2CCc3ccccc3C2)[nH]c1=O	79*	-4	93*	22
O=C(CN1C(=O)NC2(CCCCCC2)C1=O)Nc1ccc(OC(F)(F)F)cc1	.	27*	.	17
CCCCCNC(=O)C(C1CC1)n1c(=O)c(-c2ccco2)nc2ccccc21 (stereo unspecified)	.	-24	.	.
Cc1ccc2[nH]c3c(c2c1)CN(C(=O)CN1CCSCC1)CC3	53*	.	94*	.
CC(C)(C)OC(=O)C[C@H]1C/C=C\C[C@H](CC(=O)NCCO)C(=O)NC[C@@H](c2ccccc2)OC1=O	.	11	.	-2
CCc1ccccc1NCC(=O)Nc1ccccc1C(=O)OC	+	-1	119	2
COC(=O)\C(C(C)=O)=C(/C=C/C=C/C=C/N(C)C)N(C)C	90*	-246	66*	3
OC(c1cccc(Cl)c1)c1nc(-c2csc3ccccc23)cs1 (stereo unspecified)	.	-19	.	8
CC(=O)c1c(C)[nH]c(C(=O)OCC(=O)NCc2cccs2)c1C	.	21*	.	-15
SMILES	eIF4H FP inh	NRP1-CendR mod	PABP FP inh	MLLE-PAM2 inh
O=C(Nc1ccc(S(=O)(=O)Nc2nccs2)cc1)c1cc(-c2ccccc2)nc2ccccc12	10	6	3	8
OCC1OC(n2cnc3c(N4CCCCC4)ncnc32)C(O)C1O (stereo unspecified)	.	3	.	-10
O=C1N/C(=N/O)S/C1=C/c1cccc([N+](=O)[O-])c1	2	4	-3	26
Cc1ccc(C#N)c(SCc2ccccc2[N+](=O)[O-])n1	-7	-6	9	12
CCCNC(=O)C1(C)CCN(Cc2cc(C(F)(F)F)ccc2Cl)C1 (stereo unspecified)	.	22*	.	6
CCN(Cc1ccc2c(c1)OCCO2)C(=O)CN1C(=O)NC2(CCc3ccccc32)C1=O (stereo unspecified)	.	-2	.	6
COc1ccc(NC(=O)CCOc2ccc(C)cc2)c(OC)c1	0	-5	-6	2
O=C(Nc1ccc(S(=O)(=O)N2CCOCC2)cc1)c1ccc(Cl)cc1Cl	-3	15	-4	2
Nc1sc2c(c1C(=O)NC1CC1)CCCC2	.	-21	.	9
Cc1cccc(NC(=O)Nc2cnccn2)c1C	7	20*	-12	-3
Cc1noc(C)c1NC(=O)Nc1cccc2c1O[C@H](CN(C)C(=O)NC1CCCCC1)[C@@H](C)CN([C@H](C)CO)C2=O	.	25*	.	8
CC(C)Nc1ncnc2c1cnn2-c1ccccc1	-6	8	-8	-10
Cc1cc(C=O)c(C)n1-c1ccc(N2CCCCC2)c([N+](=O)[O-])c1	2	41*	13	2
C=C(C)C(=O)Nc1cccc(C2=NOC3(C2)C[C@@H](C(N)=O)N(C(=O)/C(C)=C/C)C3)c1 (stereo partly specified)	83*	-66	58*	-2
CCc1[nH]nc2c1C(C(C)C)C(C#N)=C(N)O2 (stereo unspecified)	3	21*	1	-3
C/C(CC(=O)Nc1ccc(N(C)C)cc1)=N\NC(=O)c1ccccc1O	8	-14	8	-12
CCOC(=O)c1c(/N=C/c2cc(C)ccc2O)sc2c1CCN(C)C2	8	-18	6	12
COC(=O)CCCC1=CC2=CC(=O)C(C)(OC(=O)c3cccs3)C(=O)C2=CN1CCN1CCOCC1 (stereo unspecified)	115	10	64*	23
CCOC(=O)c1sc2nc3c(cc2c1N)COC(C)(CC)C3 (stereo unspecified)	2	-1	2	14
NC(=O)C1CCN(C2=C(Cl)C(=O)c3ccccc3C2=O)CC1	12	22	10	38
Cc1nn(C(=O)c2cccc([N+](=O)[O-])c2)c(C)c1Cl	2	-1	7	-8
Fc1cc(Cl)ccc1Nc1nc(NCc2ccccc2)nc2ccsc12	.	26*	.	6
CCOc1ccccc1NC(=O)Cn1cnc2c(cnn2-c2ccc(C)c(C)c2)c1=O	-12	38*	11	-2
COc1cc(C(=O)NCCc2ccc(F)cc2)ccc1OCC(=O)N1CCOCC1	.	12	.	-2
O=C(CN1C(=O)c2ccccc2C1=O)NC1CCC(O)CC1 (stereo unspecified)	.	25*	.	2
SMILES	eIF4H FP inh	NRP1-CendR mod	PABP FP inh	MLLE-PAM2 inh
C/C(=N/NC(=O)c1cc(-c2ccc(Br)s2)[nH]n1)c1ccco1	-9	36*	-5	-19
N#C/C(=C\c1ccc(-c2ccccc2C(=O)O)o1)c1nc2ccccc2[nH]1	79	-175	49*	-126
COc1ccccc1NC(=S)N(CCN1CCOCC1)Cc1ccccc1F	-15	6	-1	-6
CCO[C@@H]1OC(C(=O)NCc2ccccc2)=C[C@H](c2ccc(Br)cc2)[C@H]1CCCO	-2	24*	9	-1
Cc1ccc(S(=O)(=O)Nc2cc(-c3nn(C)c(=O)c4ccccc34)ccc2N2CCOCC2)cc1	-1	-11	-1	-10
CCCCN(c1ccccc1)S(=O)(=O)c1ccc2c(c1)CCN2C(=O)CCC(=O)O	-12	25*	0	-5
Cc1csc(NC(=O)CS(=O)(=O)c2ccccc2)n1	83*	5	64*	-11
Cc1c(NC(=O)C2(c3ccccc3)CCCC2)c(=O)n(-c2ccccc2)n1C	-7	16	-4	6
CC[n+]1c(/C=C/c2ccc(OC)c(OC)c2)ccc2ccccc21	1	-27	59*	-141
Cc1ccccc1N=Cc1cc2c(cc1[N+](=O)[O-])OCO2	96	-4	3.0*	15
